Results taken from PubChem BioAssay (NCATS).
Values joined by “and” are separate entries in the source; they are usually repeats but may differ in a detail not shown here. Equal entries are not always repeated. Records with an inconclusive call do not appear. For part of these data: Potency and affinity values are given separately. Active and inactive are the calls of the source.

Tests used:
[1] = Ebola virus entry assay, blue channel fluorescence
[2] = Ebola virus entry assay, green fluorescence channel
[3] = Ebola virus entry assay, ratio channel readout
[4] = Ebola virus entry assay, blue channel fluorescence; remark: listed apart in the source
[5] = qHTS for Activators of Parkin Expression: LOPAC Validation Assay (FLuc Reporter) (AID 720573; active = well fitted curve in the direction sought with a large enough effect; an effect the other way counts as inactive or inconclusive;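 note: 0% = DMSO and 100% = positive control compounds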); conditions: Cell line, PRKN promoter firefly luciferase reporter, vehicle wells = 0, positive control = 100%; series mostly up to 46.1 µM
How it was run: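 FLuc signal from Parkin-promoter coincidence reporter neuronal cells, normalized to DMSO and positive control (100%). Cells (1,500/well) pre-incubated 24 h, then exposed to LOPAC compounds in 7-point dose response for 24 h at 37 C, 5% CO2.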

[6] = target: T1, Hexokinase-4 (Homo sapiens) + Glucokinase regulatory protein (Homo sapiens) (UniProt P35557+Q14397); test: qHTS assay for inhibitors of recombinant human GCK-GKRP interaction: Diaphorase-coupled assay (AID 743205; active = well fitted curve in the direction sought with a large enough effect; an effect the other way counts as inactive or inconclusive); conditions: G6PDH/diaphorase resorufin fluorescence; series mostly up to 57.5 µM
T1 sequence (P35557 whole entry, looked up): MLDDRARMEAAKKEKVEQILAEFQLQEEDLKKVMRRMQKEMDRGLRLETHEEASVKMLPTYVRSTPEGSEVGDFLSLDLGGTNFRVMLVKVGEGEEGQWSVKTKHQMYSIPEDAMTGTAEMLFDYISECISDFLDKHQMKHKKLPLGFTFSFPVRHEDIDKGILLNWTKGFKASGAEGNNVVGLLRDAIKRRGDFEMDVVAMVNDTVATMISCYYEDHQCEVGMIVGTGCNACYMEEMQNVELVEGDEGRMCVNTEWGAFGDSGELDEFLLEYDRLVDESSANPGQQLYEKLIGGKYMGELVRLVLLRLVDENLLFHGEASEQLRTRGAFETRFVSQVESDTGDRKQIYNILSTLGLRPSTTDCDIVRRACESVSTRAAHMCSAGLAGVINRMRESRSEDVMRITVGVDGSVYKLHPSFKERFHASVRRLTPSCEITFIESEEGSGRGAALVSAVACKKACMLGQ
T1 sequence (Q14397 whole entry, looked up): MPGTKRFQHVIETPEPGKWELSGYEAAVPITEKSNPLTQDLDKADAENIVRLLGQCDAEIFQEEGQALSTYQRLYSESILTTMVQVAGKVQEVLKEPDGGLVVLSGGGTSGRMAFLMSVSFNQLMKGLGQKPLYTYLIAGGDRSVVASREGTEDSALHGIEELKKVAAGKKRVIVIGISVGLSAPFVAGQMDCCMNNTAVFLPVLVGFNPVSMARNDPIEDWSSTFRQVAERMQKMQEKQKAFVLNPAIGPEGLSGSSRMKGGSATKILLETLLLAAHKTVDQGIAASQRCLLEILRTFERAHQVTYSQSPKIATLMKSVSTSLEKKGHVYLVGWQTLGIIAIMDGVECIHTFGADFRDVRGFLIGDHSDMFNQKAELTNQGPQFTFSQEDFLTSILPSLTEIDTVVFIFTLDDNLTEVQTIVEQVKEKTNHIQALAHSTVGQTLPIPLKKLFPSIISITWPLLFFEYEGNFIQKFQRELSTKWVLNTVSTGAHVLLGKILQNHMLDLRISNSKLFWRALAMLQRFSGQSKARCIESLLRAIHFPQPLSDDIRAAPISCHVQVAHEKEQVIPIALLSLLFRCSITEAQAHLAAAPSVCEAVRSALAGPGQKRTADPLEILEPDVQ
How it was run: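 A kinetic fluorescence read (Ex 525/Em 590 nm, every minute for 30 minutes) tracked resorufin from a G6PDH-diaphorase coupled GCK reaction. It contained 10 nM GST-GCK, 10 nM FLAG-GKRP, 5 mM glucose, 0.4 mM ATP in Hepes pH 7.6. Normalized to with/without-enzyme DMSO controls.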

[7] = target: T1, Hexokinase-4 (Homo sapiens) + Glucokinase regulatory protein (Homo sapiens); test: qHTS assay for inhibitors of recombinant human GCK-GKRP interaction: ADP-Glo assay (AID 743206; active = well fitted curve in the direction sought with a large enough effect; an effect the other way counts as inactive or inconclusive;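 note: plate controls were DMSO plus enzyme for no effect and no enzyme for full effect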); conditions: ADP-Glo luminescence, 60 min, 0% = vehicle-only wells with enzyme present; series mostly up to 76.9 µM
How it was run: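 Pin-transferred compounds meet a 15 nM GST-GCK/15 nM FLAG-GKRP/2 uM S6P mix (dispense concentrations). ATP is then added to 0.4 mM final with 5 mM glucose, and the reaction runs 60 min at room temperature. ADP is quantified luminescently.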

[8] = qHTS Assay for Identifying Gametocytocidal Compounds (AID 743244; active = well fitted curve in the direction sought with a large enough effect; an effect the other way counts as inactive or inconclusive;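 note: % is set by controls: 0 for no effect and ±100 for the full control effect; actives lower the fluorescent signal which means gametocytes are killed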); conditions: P. falciparum 3D7 stage III-V gametocytes, alamarBlue, 72 h; max response: stronger effect = lower value
How it was run: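 Using 20,000 stage III–V 3D7 gametocytes per well, compounds were incubated 72 h under 37 °C/5% CO2. Viability was then assessed by 24 h alamarBlue reduction, measured fluorometrically at 525/598 nm.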

[9] = qHTS profiling of the MIPE4 collection as inhibitors of Plasmodium falciparum (3D7) proliferation (AID 743344; call rule not given here;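 note: scaled between DMSO vehicle wells and 0.29 µM artemisinin as full inhibition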); conditions: P. falciparum 3D7 in erythrocytes, SYBR Green DNA fluorescence, 72 h; at 28.5 µM (top of the series) unless noted
How it was run: (§1)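 Parasite DNA was quantified by SYBR Green I fluorescence (ex 485, em 535 nm) after overnight lysis in saponin/Triton buffer at room temperature. Cultures at 0.3% parasitemia and 2.5% hematocrit were first exposed to compound for 72 h at 37 C; signals were normalised to artemisinin (0.29 uM) and vehicle wells.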

[10] = qHTS profiling of the MIPE4 collection as inhibitors of Plasmodium falciparum (DD2) proliferation (AID 743345; call rule not given here); conditions: P. falciparum Dd2 in erythrocytes, SYBR Green DNA, 72 h; at 28.5 µM (top of the series) unless noted
How it was run: as §1

[11] = qHTS profiling of the MIPE4 collection as inhibitors of Plasmodium falciparum (DD2) proliferation (Rep 2) (AID 743346; call rule not given here); conditions: P. falciparum Dd2 in erythrocytes, SYBR Green DNA, 72 h; at 28.5 µM (top of the series) unless noted
How it was run: as §1

[12] = qHTS profiling of the MIPE4 collection as inhibitors of Plasmodium falciparum (HB3) proliferation (AID 743347; call rule not given here;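 note: plate controls were DMSO vehicle wells for no effect and artemisinin wells for full effect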); conditions: P. falciparum HB3 in erythrocytes, SYBR Green DNA, 72 h; at 28.5 µM (top of the series) unless noted
How it was run: as §1

[13] = Ebola virus entry assay, ratio channel
[14] = qHTS assay for small molecule agonists of the antioxidant response element (ARE) signaling pathway measured by Nrf2-dependant transcriptional activity (AID 720636; active = well fitted curve in the direction sought with a large enough effect in the repeat runs; an effect the other way counts as inactive or inconclusive; note: % of control where 0% means no effect); conditions: ARE-luc HepG2, Nrf2 luciferase reporter, 16 h; series mostly up to 92.4 µM
How it was run: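 Nrf2-dependent transcription read as ONE-Glo luciferase signal from ARE-luc HepG2 reporter cells after 16 hr compound treatment at 37 C, 5% CO2, in assay medium with 1% dialyzed FBS.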

[15] = qHTS assay for small molecule antagonists of the retinoid-related orphan receptor gamma (ROR-gamma) signaling pathway - cell viability counter screen (AID 720652; active = well fitted curve in the direction sought with a large enough effect in the repeat runs; an effect the other way counts as inactive or inconclusive;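 note: CHO reporter cells with doxycycline-induced ROR-gamma expression; compound exposure lasted 16 hr before ATP read; % is set by controls: 0 for no effect and ±100 for the full control effect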); conditions: RORgamma reporter cell line viability counter screen; series mostly up to 92.2 µM
How it was run: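 ATP-based viability readout in the ROR-gamma reporter CHO cells after 16 hr compound exposure under doxycycline induction.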

[16] = qHTS assay for small molecule agonists of the antioxidant response element (ARE) signaling pathway measured by Nrf2-dependant transcriptional activity - cell viability counter screen (AID 720653; active = well fitted curve in the direction sought with a large enough effect in the repeat runs; an effect the other way counts as inactive or inconclusive; note: % is set by controls: 0 for no effect and ±100 for the full control effect); conditions: ARE-bla HepG2 viability, CellTiter-Glo ATP luminescence, 16 h; stronger effect = lower value
How it was run: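 ARE-bla HepG2 cells treated with compounds for 16 h at 37C; this counter screen measures viability as intracellular ATP by CellTiter-Glo luminescence after 30 min at room temperature.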

[17] = qHTS assay for cell viability of HEK293 cells (AID 743288; active = well fitted curve in the direction sought with a large enough effect; an effect the other way counts as inactive or inconclusive; note: % is set by controls: 0 for no effect and ±100 for the full control effect; nearly all actives have a fitted effect of over 50% in size); conditions: ATP luminescence (CellTiter-Glo), 18 h, stronger effect = lower value
How it was run: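 Readout is luciferase-coupled ATP content (CellTiter-Glo luminescence, 30 min room temperature) as a measure of metabolically competent cells. Parental HEK293 cells were plated 5 h or more before compound addition, then treated 18 h at 37 C.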

CC[C@H]1OC(=O)[C@H](C)[C@@H](O[C@H]2C[C@@](C)(OC)[C@@H](O)[C@H](C)O2)[C@H](C)[C@@H](O[C@@H]2O[C@H](C)C[C@H](N(C)C)[C@@H]2O)[C@](C)(O)C[C@@H](C)CN(C)[C@H](C)[C@@H](O)[C@]1(C)O
inactive: outcome [2]
active: AC50 [1] 2.51 µM | AC50 [3] 2.52 µM

CC(C)CN(C[C@@H](O)[C@H](Cc1ccccc1)NC(=O)O[C@H]1CO[C@H]2OCC[C@H]21)S(=O)(=O)c1ccc(N)cc1
inactive: outcome [1] | outcome [2] | outcome [3]

CC[C@H](C)C(=O)O[C@H]1C[C@H](O)C=C2C=C[C@H](C)[C@H](CC[C@@H](O)C[C@@H](O)CC(=O)O)[C@H]21
inactive: outcome [1] | outcome [2] | outcome [3]

COc1ccnc(CS(=O)c2nc3cc(OC(F)F)ccc3[nH]2)c1OC (centres undefined)
inactive: outcome [1] | outcome [2] | outcome [3]

CN[C@@H]1[C@H](O[C@H]2[C@H](O[C@H]3[C@H](O)[C@@H](O)[C@H](N=C(N)N)[C@@H](O)[C@@H]3N=C(N)N)O[C@@H](C)[C@]2(O)C=O)O[C@@H](CO)[C@H](O)[C@H]1O
inactive: outcome [1] | outcome [2] | outcome [3]

CO/N=C(\C(=O)N[C@@H]1C(=O)N2C(C(=O)O)=C(COC(C)=O)CS[C@H]12)c1csc(N)n1 (stereo in doubt)
inactive: outcome [1] | outcome [2] | outcome [3]

CN[C@@H]1CCc2[nH]c3ccc(C(N)=O)cc3c2C1
inactive: outcome [1] | outcome [2] | outcome [3]

Nc1ccc(C(=O)O)c(O)c1
inactive: outcome [1] | outcome [2] | outcome [3]

CCS(=O)(=O)CCn1c([N+](=O)[O-])cnc1C
inactive: outcome [1] | outcome [2] | outcome [3] | outcome [4]

OCC(S)CS (centres undefined)
inactive: outcome [1] | outcome [2] | outcome [3]

O=C1CN(/N=C/c2ccc([N+](=O)[O-])o2)C(=O)N1
inactive: outcome [1] | outcome [2] | outcome [3] | outcome [4]

CN(C)CCc1c[nH]c2ccc(Cn3cncn3)cc12
inactive: outcome [1] | outcome [2] | outcome [3]

CC(C)[C@H](N)C(=O)OCC(CO)OCn1cnc2c(=O)[nH]c(N)nc21 (some centres undefined)
inactive: outcome [1] | outcome [2] | outcome [3]

Nc1ccn([C@@H]2O[C@H](CO)[C@@H](O)C2O)c(=O)n1 (some centres undefined)
inactive: outcome [1] | outcome [2] | outcome [3]

Cc1nnc(SCC2=C(C(=O)O)N3C(=O)[C@@H](NC(=O)Cn4cnnn4)[C@H]3SC2)s1
inactive: outcome [1] | outcome [2] | outcome [3] | outcome [4]

CC1COc2c(N3CCN(C)CC3)c(F)cc3c(=O)c(C(=O)O)cn1c23 (centres undefined)
inactive: outcome [1] | outcome [2] | outcome [3] | outcome [4]

CN1C(C(=O)Nc2ccccn2)=C(O)c2ccccc2S1(=O)=O
inactive: outcome [1] | outcome [2] | outcome [3] | outcome [4]

CC(C)CN(C[C@@H](OP(=O)(O)O)[C@H](Cc1ccccc1)NC(=O)O[C@H]1CCOC1)S(=O)(=O)c1ccc(N)cc1
inactive: outcome [1] | outcome [2] | outcome [3]

CC(C)N(CCC(C(N)=O)(c1ccccc1)c1ccccn1)C(C)C (centres undefined)
42.5%: parasite growth, % of control (lower = inhibition) [11]
100%: parasite growth remaining, % of DMSO control (lower = more inhibition) [10]
95.7%: growth, % of control [12]
105%: parasite growth, % of DMSO control [9]
inactive: outcome [5] | outcome [6] | outcome [7] | max response [8] 11.9% and -6.08% and 19.7% | outcome [1] | outcome [2] | outcome [3] | outcome [13]

CN1C(=O)C(O)N=C(c2ccccc2)c2cc(Cl)ccc21 (centres undefined)
inactive: max response [8] 6.95% | outcome [1] | outcome [2] | outcome [3]

NS(=O)(=O)c1cc2c(cc1C(F)(F)F)NC(Cc1ccccc1)NS2(=O)=O (centres undefined)
inactive: outcome [1] | outcome [2] | outcome [3] | outcome [4] | outcome [13]

COC(=O)C(c1ccccc1)C1CCCCN1 (centres undefined)
inactive: outcome [14] | outcome [15] | max response [16] 3.62% and -0.896% | max response [8] -2.03% | max response [17] -2.58% and -3.35% | outcome [1] | outcome [2] | outcome [3]

CN=C(NC#N)NCCSCc1nc[nH]c1C
inactive: outcome [1] | outcome [2] | outcome [3] | outcome [4] | outcome [13]

CCN(CC)C(=O)/C(C#N)=C/c1cc(O)c(O)c([N+](=O)[O-])c1
inactive: outcome [1] | outcome [2] | outcome [3] | outcome [4] | outcome [13]

NC(=O)c1cnccn1
inactive: outcome [1] | outcome [2] | outcome [3] | outcome [4]

C[C@](N)(Cc1ccc(O)cc1)C(=O)O
inactive: outcome [1] | outcome [2] | outcome [3] | outcome [4] | outcome [13]

OCCOCCN1CCN(C2=Nc3ccccc3Sc3ccccc32)CC1
inactive: outcome [1] | outcome [2] | outcome [3] | outcome [4]

S=P(N1CC1)(N1CC1)N1CC1
inactive: outcome [1] | outcome [2] | outcome [3] | outcome [13]

Nc1ncn([C@H]2C[C@H](O)[C@@H](CO)O2)c(=O)n1
inactive: outcome [1] | outcome [2] | outcome [3] | outcome [4] | outcome [13]

COCCCOc1ccnc(CS(=O)c2nc3ccccc3[nH]2)c1C (centres undefined)
78.8%: parasite growth, % of DMSO control [9]
inactive: outcome [1] | outcome [2] | outcome [3] | outcome [4] | outcome [13]
63.9%: parasite growth, % of control (lower = inhibition) [11]
83.7%: growth, % of control [12]
74.1%: parasite growth remaining, % of DMSO control (lower = more inhibition) [10]

CNCCCC12CCC(c3ccccc31)c1ccccc12
inactive: outcome [2]
active: AC50 [1] 3.16 µM | AC50 [3] 3.17 µM | AC50 [4] 3.55 µM | AC50 [13] 3.16 µM

C=CCC1([C@H](C)CCC)C(=O)NC(=O)NC1=O
inactive: max response [8] -4.95% | outcome [1] | outcome [2] | outcome [3] | outcome [4]

COc1c(N2C[C@@H]3CCCN[C@@H]3C2)c(F)cc2c(=O)c(C(=O)O)cn(C3CC3)c12
inactive: outcome [1] | outcome [2] | outcome [3] | outcome [4] | outcome [13]
